Shown is part of a subset that was picked to be rich in the strongest signals.
Tests used:
Assay in all cases: glycan array binding signal (z-score within array); higher = stronger binding
Conditions in all cases: glycan notation: IUPAC condensed, linker removed
[1] = molecular target: Fuc(a1-2)Gal(b1-3)GlcNAc6S
Outline: (§1)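 From the Consortium for Functional Glycomics database, 3228 arrays were curated, keeping only those whose protein sequence was available. Binding is given as a within-array Z-score averaged across arrays sharing a protein sequence and across linkers. Negative Z-scores can be read as non-binding.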

[2] = molecular target: Fuc(a1-2)Gal(b1-3)[Fuc(a1-4)]GlcNAc(b1-2)Man(a1-3)[Fuc(a1-2)Gal(b1-3)[Fuc(a1-4)]GlcNAc(b1-2)Man(a1-6)]Man(b1-4)GlcNAc(b1-4)[Fuc(a1-6)]GlcNAc(b1-4)[Fuc(a1-6)]GlcNAc
Outline: as §1

[3] = molecular target: Fuc(a1-2)Gal(b1-4)GlcNAc(b1-2)Man(a1-3)[Fuc(a1-2)Gal(b1-4)GlcNAc(b1-2)Man(a1-6)]Man(b1-4)GlcNAc(b1-4)GlcNAc
Outline: as §1

[4] = molecular target: Fuc(a1-2)Gal(b1-4)GlcNAc(b1-2)[Fuc(a1-2)Gal(b1-4)GlcNAc(b1-4)]Man(a1-3)[Fuc(a1-2)Gal(b1-4)GlcNAc(b1-2)Man(a1-6)]Man(b1-4)GlcNAc(b1-4)GlcNAc
Outline: as §1

[5] = molecular target: Fuc(a1-2)Gal(b1-4)GlcNAc(b1-3)Gal(b1-4)GlcNAc(b1-2)Man(a1-3)[Fuc(a1-2)Gal(b1-4)GlcNAc(b1-3)Gal(b1-4)GlcNAc(b1-2)Man(a1-6)]Man(b1-4)GlcNAc(b1-4)GlcNAc
Outline: as §1

[6] = molecular target: Fuc(a1-2)Gal(b1-4)[Fuc(a1-3)]GlcNAc
Outline: as §1

[7] = molecular target: Fuc(a1-2)Gal(b1-4)[Fuc(a1-3)]GlcNAc(b1-2)[Fuc(a1-2)Gal(b1-4)[Fuc(a1-3)]GlcNAc(b1-4)]Man(a1-3)[Fuc(a1-2)Gal(b1-4)[Fuc(a1-3)]GlcNAc(b1-2)Man(a1-6)]Man(b1-4)GlcNAc(b1-4)GlcNAc
Outline: as §1

[8] = molecular target: Fuc(a1-2)Gal6S(b1-3)GlcNAc6S
Outline: as §1

[9] = molecular target: Fuc(a1-2)[Gal(a1-3)]Gal(b1-3)GlcNAc(b1-2)Man(a1-3)[Fuc(a1-2)[Gal(a1-3)]Gal(b1-3)GlcNAc(b1-2)Man(a1-6)]Man(b1-4)GlcNAc(b1-4)[Fuc(a1-6)]GlcNAc
Outline: as §1

[10] = molecular target: Fuc(a1-2)[Gal(a1-3)]Gal(b1-4)[Fuc(a1-3)]GlcNAc
Outline: as §1

[11] = molecular target: Fuc(a1-2)[GalNAc(a1-3)]Gal(b1-3)GlcNAc(b1-2)Man(a1-3)[Fuc(a1-2)[GalNAc(a1-3)]Gal(b1-3)GlcNAc(b1-2)Man(a1-6)]Man(b1-4)GlcNAc(b1-4)[Fuc(a1-6)]GlcNAc
Outline: as §1

[12] = molecular target: Fuc(a1-2)[GalNAc(a1-4)]Gal(b1-4)GlcNAc
Outline: as §1

[13] = molecular target: Fuc(a1-2)[GalNAc(b1-3)]Gal
Outline: as §1

[14] = molecular target: Fuc(a1-3)[Gal(b1-4)]GlcNAc(b1-2)Man
Outline: as §1

[15] = molecular target: Gal(a1-3)Gal(b1-3)GlcNAc(b1-2)Man
Outline: as §1

[16] = molecular target: Gal(a1-3)Gal(b1-4)[Fuc(a1-3)]GlcNAc
Outline: as §1

[17] = molecular target: Gal(a1-3)[Gal(a1-4)]Gal(b1-4)GlcNAc
Outline: as §1

[18] = molecular target: Gal(b1-3)GlcNAc
Outline: as §1

[19] = molecular target: Gal(b1-3)GlcNAc(b1-2)Man
Outline: as §1

[20] = molecular target: Gal(b1-3)GlcNAc(b1-2)Man(a1-3)[GlcNAc(b1-4)][Gal(b1-3)GlcNAc(b1-2)Man(a1-6)]Man(b1-4)GlcNAc(b1-4)GlcNAc
Outline: as §1

[21] = molecular target: Gal(b1-3)GlcNAc(b1-3)Gal(b1-4)GlcNAc(b1-2)Man(a1-3)[Gal(b1-3)GlcNAc(b1-3)Gal(b1-4)GlcNAc(b1-2)Man(a1-6)]Man(b1-4)GlcNAc(b1-4)GlcNAc
Outline: as §1

[22] = molecular target: Gal(b1-3)GlcNAc(b1-3)Gal(b1-4)GlcNAc(b1-2)[Gal(b1-3)GlcNAc(b1-3)Gal(b1-4)GlcNAc(b1-6)]Man(a1-6)[Gal(b1-3)GlcNAc(b1-3)Gal(b1-4)GlcNAc(b1-2)Man(a1-3)]Man(b1-4)GlcNAc(b1-4)[Fuc(a1-6)]GlcNAc
Outline: as §1

[23] = molecular target: Gal(b1-3)GlcNAc(b1-3)Gal(b1-4)GlcNAc(b1-3)Gal(b1-4)GlcNAc(b1-2)[Gal(b1-3)GlcNAc(b1-3)Gal(b1-4)GlcNAc(b1-3)Gal(b1-4)GlcNAc(b1-6)]Man(a1-6)[Gal(b1-3)GlcNAc(b1-3)Gal(b1-4)GlcNAc(b1-3)Gal(b1-4)GlcNAc(b1-2)Man(a1-3)]Man(b1-4)GlcNAc(b1-4)[Fuc(a1-6)]GlcNAc
Outline: as §1

[24] = molecular target: Gal(b1-3)[Fuc(a1-4)]GlcNAc(b1-6)GalNAc
Outline: as §1

[25] = molecular target: Gal(b1-4)GlcNAc(b1-2)Man(a1-6)[GlcNAc(b1-2)Man(a1-3)]Man(b1-4)GlcNAc(b1-4)GlcNAc
Outline: as §1

[26] = molecular target: Gal(b1-4)GlcNAc(b1-3)Gal(b1-4)GlcNAc(b1-3)Gal(b1-4)GlcNAc(b1-3)Gal(b1-4)GlcNAc(b1-3)Gal(b1-4)GlcNAc(b1-2)Man(a1-3)[Gal(b1-4)GlcNAc(b1-3)Gal(b1-4)GlcNAc(b1-3)Gal(b1-4)GlcNAc(b1-3)Gal(b1-4)GlcNAc(b1-3)Gal(b1-4)GlcNAc(b1-2)Man(a1-6)]Man(b1-4)GlcNAc(b1-4)[Fuc(a1-6)]GlcNAc
Outline: as §1

[27] = molecular target: Gal3S(b1-4)[Fuc(a1-3)]Glc6S
Outline: as §1

[28] = molecular target: Gal6P(b1-4)GlcNAc
Outline: as §1

B1: Blon2468mut (Bifidobacterium longum) (protein)
chain: MTFIKQMMPRYVASMTAGIVAAAMAATCAFAPVANADAVSPTQETIQSTGRHFMVYYRAWRDVTMKGVNTDLPDDNWISMYDIPYGVDVVNIFSYVPSGQEEQAQPFYDKLKSDYAPYLHSRGIKLVRGIDYTGVAVNGFRTFMKEQNKTESEATEADYDAYAKQVIDKYMISVGLDGLDIDMQAHPNDADVKISDNVIRALSKHIGPKSAKPDTTMFLYDTNGSYLNPFKNVAECFDYVAYQQYGSSSDRTARAAADYQPYIGNEFVPGLTFPEEGDMNNRWYDATEPYEESHFYQVASYVREHNLGGMFVYALDRDGRNYDEDLRRIVPSNLLWTKTAIAESEGMALDTAKTAANHYLDRMSLRQVIDDNAASADKARDMVGKAANLYETNKAVLGGDYGEGFSNTYDPTLEAGLLGIDISVLQQQIDKSSEIIGADTAESDAKTALRMARDAAIDGLTGKIYTADQVSAWSQALKAALDATVPVPTPDSTDQNGNRDKVTNHKVQGQPKQLSATGISTDIIVAVGVTLAIAGVALSLSRKLS
glycan array binding signal (z-score) [1]: -0.052
glycan array binding signal (z-score) [2]: -0.074
glycan array binding signal (z-score) [3]: -0.068
glycan array binding signal (z-score) [4]: -0.045
glycan array binding signal (z-score) [5]: 0.003
glycan array binding signal (z-score) [6]: -0.065
glycan array binding signal (z-score) [7]: -0.036
glycan array binding signal (z-score) [8]: 0.078
glycan array binding signal (z-score) [9]: -0.055
glycan array binding signal (z-score) [10]: -0.049
glycan array binding signal (z-score) [11]: -0.036
glycan array binding signal (z-score) [12]: -0.021
glycan array binding signal (z-score) [13]: -0.061
glycan array binding signal (z-score) [14]: -0.022
glycan array binding signal (z-score) [15]: -0.087
glycan array binding signal (z-score) [16]: -0.083
glycan array binding signal (z-score) [17]: 0.009
glycan array binding signal (z-score) [18]: -0.068
glycan array binding signal (z-score) [19]: -0.078
glycan array binding signal (z-score) [20]: -0.042
glycan array binding signal (z-score) [21]: -0.09
glycan array binding signal (z-score) [22]: 0.03
glycan array binding signal (z-score) [23]: 0.124
glycan array binding signal (z-score) [24]: -0.056
glycan array binding signal (z-score) [25]: -0.055
glycan array binding signal (z-score) [26]: -0.046
glycan array binding signal (z-score) [27]: 0.006
glycan array binding signal (z-score) [28]: -0.066
